# Source: PubChem (several laboratories)
# MRP resist rev: MRP-mediated drug resistance reversal; H69AR cells + 2 uM doxorubicin, CellTiter-Glo, 72 h; differential viability (reversal), % at 10 µM; 85,000 compounds, 0.04% hits; AID 602;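 active = viability drop by adding the cancer drug above about 55%, with treated viability meeting a 40% cutoff, limit read from the data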;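 note: viability without doxorubicin minus viability with 2 µM doxorubicin for each compound; larger differential means the compound sensitizes cells more to doxorubicin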
# Calb biofilm kill: kills Candida albicans biofilms. C. albicans biofilm + clotrimazole, Alamar Blue. inhibition, % at 6 µM. 85,000 compounds, 0.14% hits. AID 834;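 active = inhibition above 20%; inactive = inhibition below 20%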;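 note: preformed 24 hr biofilms exposed to compound for 48 hr; 0% = biofilm without compound and 100% = blank killed by clotrimazole plus chlorhexidine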
# sdo1 growth: restores growth of sdo1-depleted yeast; 140,000 compounds, 0.21% hits; AID 817; z-score at 10 µM; S. cerevisiae sdo1-depleted JHY4D growth rescue, OD600 30 h; hits give high values; pdr5 snq2 efflux-pump mutant strain;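 active = z-score above 3 at both the 24 hr and the 30 hr optical density reads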;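 note: z-score against mean and SD of all compound wells on the same plate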
# MRP1 act: activators of MRP-1. viability increase, % at 10 µM. AID 799. 140,000 compounds, 0.61% hits. H69AR cells + doxorubicin, viability rescue, CellTiter-Glo;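 active = viability gain under doxorubicin at or above a set limit, the compound median plus 3 SD, cut at about 4.7% in these data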;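 note: MRP-1 overexpressing cells given doxorubicin 25 µM after compound pretreatment; 18-22 h compound pretreatment then 72 h with doxorubicin before readout; 0% = doxorubicin-only wells and 100% = vehicle-treated cells without doxorubicin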
# An asterisk follows results filed as active; x = not tested or not shown. An excerpt weighted towards active compounds, which were near 0.98% of everything screened.
SMILES,MRP resist rev,Calb biofilm kill,sdo1 growth,MRP1 act
Cc1cccc(-n2c(N)cc(=O)nc2SCC(=O)Nc2nnc(C)s2)c1,1,-2,0.52,5.7*
CCCSc1nnc(NC(=O)c2nc(SC)ncc2Cl)s1,3,1,-0.67,1
Cc1cc(C)nc(NN2C(=O)/C(=C/c3ccc(O)cc3)SC2=S)n1,x,x,-0.7,7.8*
CC(C)(C)c1cc(Br)ccc1OCC(=O)Nc1ncn[nH]1,8,3,-2,6.2*
O=C(NC(=S)Nc1ccccc1N1CCCCC1)c1ccc(-c2cccc([N+](=O)[O-])c2)o1,-2,10,-0.34,8.0*
COc1cc(C2NC(=O)NC(C)=C2C(=O)OC(C)C)ccc1OC(=O)c1ccco1 (centres undefined),10,4,0.59,0
CC(/C=C1\SC(=O)N(CC(=O)Nc2cccc(O)c2)C1=O)=C\c1ccccc1,x,x,-1.4,4
CC/C(=N\NC(=O)C(N)=O)c1ccccc1O,x,x,0.7,5.1*
O=C(Nn1c(C2CCCCC2)nc2ccccc2c1=O)c1ccc([N+](=O)[O-])cc1Cl,x,x,0.63,0
CCC(Sc1nc(C)cc(C)n1)C(=O)NC1=NN=C(c2ccc(C)cc2)CS1 (centres undefined),x,x,-0.57,-7
Brc1ccc(OCc2nnc3n2CCC3)cc1,x,x,1.2,7.0*
O=C(CSc1nc2ccccc2n1Cc1ccccc1)N/N=C/c1ccco1,x,x,-0.55,-2
S=C(NCc1ccccn1)Nc1ccccc1Cl,x,x,0,8.2*
N#Cc1nc(COc2ccc(F)cc2)oc1NCCN1CCOCC1,17,2,0.19,-1
CCOC(=S)SCC(=O)N1CCc2ccccc2C1C1C(=O)CCCC1=O (centres undefined),x,x,-0.35,0
O=C(NCc1ccccn1)c1cn(CCc2ccccc2)nn1,57*,10,0.67,0
CCOC(=O)c1ccc(Oc2nc(NC(C)(C)C)nc(N(C)C)n2)cc1,-5,7,-0.22,7.0*
CCOc1ccccc1NC(=O)CCCN1C(=S)NC(C)(C)CC1C (centres undefined),x,x,0.08,0
COc1cccc(/C=N/NC(=O)CNC(=O)c2ccc3c(c2)OCCO3)c1O,x,x,1.6,5.9*
Cc1c(C)n(C(=O)CN2CCC(C)CC2)c2ccccc12,0,6,-0.15,-1
Cc1ccc(CSCc2nnc(SCC(=O)N3CCN(c4ccccc4)CC3)n2C)cc1,x,x,-0.35,5.0*
COc1cc(NS(=O)(=O)c2ccc(N/C=C(\C#N)c3nc4cc(Cl)ccc4o3)cc2)nc(OC)n1,x,x,-1.4,4.9*
CCOc1ccc(-c2nnc(Nc3ccc(OC)c(C(=O)N4CCCCC4)c3)c3ccccc23)cc1,x,x,0.93,-5
NC1C2CN(c3nc4c(cc3F)c(=O)c(C(=O)O)cn4-c3ccc(F)cc3F)CC12 (centres undefined),x,x,-0.39,6.6*
CC(/C=C1\SC(=O)N(CC(=O)Nc2ccc(O)cc2)C1=O)=C\c1ccccc1,x,x,-0.09,8.7*
SMILES,MRP resist rev,Calb biofilm kill,sdo1 growth,MRP1 act
CCCNC(=O)Cn1c(=O)/c(=C\c2ccc(-c3ccc([N+](=O)[O-])cc3)o2)s/c1=C\C(=O)C(C)(C)C,x,x,0.54,-4
CCCc1sc(N)nc1-c1ccc(C)cc1,x,x,0.27,-2
Cc1cccc2c3nc4ccccc4nc3n(CCCN3C(=O)c4ccccc4C3=O)c12,x,x,-0.87,5.2*
CC(C)c1ccc(C(=O)CSc2ncn[nH]2)cc1,22,6,-0.8,6.6*
O=C1CCC(=O)N1OCCOc1ccc2c(c1)CCC2,-12,-2,0.5,-2
O=C(CSc1nc2ccccc2o1)Nc1nc2ccc(Br)cc2s1,x,x,-1,0
COC(=O)c1sccc1NC(=O)CSc1nnnn1-c1ccccc1C,9,27*,-0.47,-3
Cc1ccccc1-n1ncc2c(SCC(=O)N3c4ccccc4CC3C)ncnc21 (centres undefined),x,x,-0.28,0
CCOC(=O)C1CCCN(Cc2ccc(OC)cc2OC)C1 (centres undefined),0,7,0.91,30*
FC(F)(F)c1cccnc1N1CCN(c2ncnc3nc[nH]c23)CC1,16,29*,-1.1,-1
Cc1ccc(C)c2sc(NC(=O)c3ccc(N4CCCCC4)c([N+](=O)[O-])c3)nc12,x,x,-0.35,6.7*
Cc1cc(C(=O)CN2C(=O)NC3(CCCc4sccc43)C2=O)c(C)n1-c1ccccc1 (centres undefined),x,x,-0.49,4.8*
CCOC(=O)C1=C(C)Nc2sc(C(=O)c3ccc(OC)cc3)c(N)c2C1c1ccc(C(=O)OC)cc1 (centres undefined),x,x,-0.81,7.3*
O=C(/C(=C/O)N=Nc1ccccc1)c1ccncc1,0,1,-0.25,6.3*
COc1ccc(-n2c(C)cc(C(=O)CN3C(=O)NC4(CCCc5sccc54)C3=O)c2C)cc1 (centres undefined),x,x,-0.47,2
COc1ccccc1NS(=O)(=O)c1cccc(N2CC(O)=C(c3ccccc3)C2=N)c1,x,x,0.64,-2
O=C(Nc1cc(Cl)ccc1Cl)C1CC(=O)N(c2ccc(Br)cc2)C1 (centres undefined),-11,2,-0.25,-1
CCOc1ccccc1NC(=O)c1ccc(Cl)c(NC(=O)CC(c2ccccc2)c2ccccc2)c1,x,x,0.86,1
Cc1ccc(NC(=O)CCC(=O)N/N=C/c2cccs2)cc1C,x,x,0.78,7.2*
CCCCNS(=O)(=O)c1ccc2nc(SCC(=O)Nc3cccc(F)c3)[nH]c2c1,x,x,2.6,-1
COc1ccc(NC(=O)c2oc3ccccc3c2NC(=O)C(C)(C)C)cc1,x,x,-0.85,5.5*
COc1cc(OC)nc(-n2ncc(Br)c(Br)c2=O)n1,x,x,-0.72,-6
CCC(Sc1nc2ccccc2o1)C(=O)Nc1nnc(C)s1 (centres undefined),x,x,-0.21,6.4*
Cc1ccc(S(=O)(=O)Nc2cccnc2)cc1,-1,-1,-0.58,0
COc1ccc(/C=N\NC(=O)c2cc(O)c(O)c(O)c2)cc1CN1CCN(c2ccc(F)cc2)CC1,x,x,1.8,12*
SMILES,MRP resist rev,Calb biofilm kill,sdo1 growth,MRP1 act
CCc1nnc(NC(=O)CCC(=O)N2CCN(Cc3ccccc3)CC2)s1,9,7,0.74,-1
Cc1ccc(NC(=O)/C(=C/c2cccs2)NC(=O)c2ccco2)cc1,x,x,0.08,-1
Cc1ccc(NC(=O)NC(=O)CN2C(=O)NC3(CCCCCCC3)C2=O)c(C)c1,-10,-2,-0.52,-1
Cc1ccc(C2CC(C(F)(F)F)n3nc(C(=O)NCc4c(C)nn(C)c4C)c(Cl)c3N2)cc1 (centres undefined),x,x,1.4,6.4*
COc1ccc(C(=O)OCCNC(=O)c2ccncc2)cc1OC,x,x,1.8,1
CCc1nnc2n1N=C(c1ccc(-c3cc(Cl)ccc3Cl)o1)CS2,-4,24*,0.18,-3
COc1ccccc1-c1cc(C(=O)NC(C)c2ccccc2)no1 (centres undefined),-4,8,-2,5.1*
CCN(CC)S(=O)(=O)c1cc(C(=O)Nc2ccncc2)ccc1Cl,-7,7,0.77,-1
CCOC(=O)c1[nH]c2cc(OC)c(OC)cc2c1N,0,3,0.04,8.5*
COC(=O)c1ccc(NC(=O)C(=O)N2CCN(C(=S)Nc3ccc(C)cc3)CC2)cc1,x,x,0.42,1
CCCS(=O)(=O)c1c(S(=O)(=O)CCC)c2cnccn2c1C(=O)c1ccc(Cl)cc1,4,-4,15*,-1
